Data: PubChem BioAssay AID2060323 (National Center for Advancing Translational Sciences (NCATS), 2025)
Records with an inconclusive call do not appear. Activity calls are given as the source filed them. Calls follow the shape of the dose curve; as a rule, active = well fitted activation curve with a large enough effect; inconclusive = small, poorly fitted or top-dose-only effect; inactive = no such curve, though single readings can be large or run the other way.

molecular target: Cellular tumor antigen p53 (Homo sapiens) (UniProt P04637); assay: Confirmatory qHTS for small molecule compounds that upregulate eGFP-tagged delta133p53alpha (in C-terminal) cells.; settings: delta133p53alpha-eGFP (C-terminal) reporter cells, GFP fluorescence upregulation; series mostly up to 57.5 µM; activation (upregulation): at the top concentration
Source text: Assay Development and Screening Technology
National Center for Advancing Translational Sciences (NCATS),
National Institute of Health (NIH), Rockville, Maryland
Cellular senescence (CS) is one of the hallmarks of aging and age-related diseases. Senescent cells are characterized by an irreversible growth arrest, an increase in senescence-associated beta-galactosidase (SA-beta-gal) activity and p16INK4a expression, an activation of the DNA damage response pathways, and the emergence of a senescence-associated secretory phenotype (SASP).
Delta133p53alpha, a human/primate-specific p53 protein isoform, delays or inhibits the induction of CS and SASP in various types of human cells, including progeria-derived fibroblasts, primary normal astrocytes, and CD8+ T lymphocytes. Induction of delta133p53alpha with small molecule compounds may provide therapeutic opportunities for inhibition of senescence/SASP-associated pathologies in progeria syndromes, astrocyte-mediated neuroprotection in neurodegenerative diseases, and possibly prevention and treatment of a wider range of senescence- and aging-associated diseases.
Here we report the development and validation of a cell-based quantitative high throughput screening (qHTS) assay in 1,536-well format. This qHTS assay uses the NCI-H358 cell line with doxycycline-inducible expression of enhanced green fluorescent protein (eGFP)-tagged delta133p53alpha, which allows efficient and highly quantitative measurement of the protein levels.
PROTOCOL TABLE (as described by Inglese J, Shamu CE and Guy RK. 2007)
SEQUENCE No. (e.g., 1, 2, 3, etc.); […] (e.g., Cells, Incubation, Reagent, etc.); VALUE; DESCRIPTION.
1; Cells; 4uL; 800 doxycycline treated cells / well in doxycycline-free media, 1536-well black, clear-bottom low base Aurora microplates.
2; Compounds; 23 nL; Kalypsis pin tool (Wako) equipped with 1536-well pin heads, 5-azacytidine positive control.
3; Incubation; 24 hr; 37C, 5% CO2; 95% relative humidity.
4; Aspiration; 1x; BioTek EL406 washer dispenser (Agilent).
5; Fixing; 3.5% paraformaldehyde, BioTek EL406 washer dispenser (Agilent).
6; Washing; 1x PBS; BioTek EL406 washer dispenser (Agilent).
7; Nuclei staining; 1:1000 dilution of Hoechst 33342 (Thermofisher), BioTek EL406 washer dispenser (Agilent).
8; Incubation; 20 min; in the dark at room temperature.
9; Washing; 2x, 1x PBS (ThermoFisher), BioTek EL406 washer dispenser (Agilent).
10; Reagent; 10 uL; 1x PBS per well, sealed with clear adhesive tape.
11; Detection; Fluorescence, Acumen eX3 laser scanning cytometer (STP Labtech), GFP filters […].
NOTES (numbers refer to sequence numbers above).
1. NCI-H358 cells expressing eGFP-tagged delta133p53alpha were grown in T75 culture flasks and treated with doxycycline for 24h, at 10 ng/ml for eGFP-D133p53a cells (N-terminal cell) and 100 ng/ml for D133p53a-eGFP cells (C-terminal cells). Cells were trypsinized, counted using a Counted 3 Automated Cell Counter (Thermo Fisher), and diluted to a concentration of 200,000 cells/ml. A Multidrop Combi Reagent Dispenser (ThermoFisher) was used to dispense 800 cells/well in […] of doxycycline-free media, into 1536-well black/clear bottom low base plates (AuroraMicroplates).
2. After plating cells, 23 nl of compound library, DMSO vehicle control or positive control (5-azacytidine) were transferred by Pin Tool (Wako). The plate map layout was the same for each plate: (column 1) non-doxycycline treated cells + DMSO vehicle control; (column 2) doxycycline treated cells + DMSO vehicle control baseline; (column 3) doxycycline treated cells + positive control 57.5 uM final concentration 5-azacytidine; (column 4) doxycycline treated cells + serial dilution of 5-azacytidine, 16-point 1:2 titration spanning 1.8 nM to […] final concentration; (columns 5-48) doxycycline treated cells + titration of library compounds.
3. Cells were incubated at 37 °C, 5 % CO2, 95% RH with breathable metal lid for 24h.
4-10. […]

Chain of Cellular tumor antigen p53 (Homo sapiens) (P04637 whole entry, looked up): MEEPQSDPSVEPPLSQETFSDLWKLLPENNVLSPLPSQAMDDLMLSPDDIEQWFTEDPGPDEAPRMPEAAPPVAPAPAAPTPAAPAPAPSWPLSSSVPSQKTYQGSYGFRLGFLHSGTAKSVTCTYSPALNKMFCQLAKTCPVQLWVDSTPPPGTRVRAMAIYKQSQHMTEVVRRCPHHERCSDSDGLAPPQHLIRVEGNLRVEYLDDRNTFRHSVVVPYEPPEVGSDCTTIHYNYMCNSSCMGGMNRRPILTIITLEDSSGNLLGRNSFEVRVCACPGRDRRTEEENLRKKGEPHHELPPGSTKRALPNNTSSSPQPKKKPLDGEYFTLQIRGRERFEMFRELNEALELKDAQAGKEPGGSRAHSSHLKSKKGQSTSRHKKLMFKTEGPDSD

Structure (SMILES) | activation (upregulation) | Potency
CCCCCCCCCCCCCCCCCCOC[C@H](COP(=O)([O-])OCC[N+](C)(C)C)OC | -18% (inactive) | –
CN(C)c1nc(N)c(C(=O)N=C(N)N)nc1Cl | 4.57% (inactive) | –
CNC(=O)[C@H]1O[C@@H](n2cnc3c(NCc4cccc(I)c4)ncnc32)[C@H](O)[C@@H]1O | -35.1% (inactive) | –
N#Cc1cc([N+](=O)[O-])c2sc(C(N)=O)[n+]([O-])c2c1 | 3.58% (inactive) | –
Cc1cc(O)c2c(c1)C(=O)c1cc(O)cc(O)c1C2=O | – | 21.7 µM (active)
CN(C)C(=O)C(CCN1CCC(O)(c2ccc(Cl)cc2)CC1)(c1ccccc1)c1ccccc1 | 49.5% (inactive) | –
CC1c2cccc(O)c2C(O)=C2C(=O)C3(O)C(O)=C(C(N)=O)C(=O)C(N(C)C)C3C(O)C21 (stereo unspecified) | – | 0.0061 µM (active)
Brc1c(Br)c(Br)c2[nH]cnc2c1Br | – | 21.7 µM (active)
NC[C@@H]1O[C@H](C23CC4CC(CC(C4)C2)C3)Cc2c1ccc(O)c2O | – | 19.3 µM (active)
CC[n+]1c(/C=C/C=C2/N(C)c3ccccc3C2(C)C)sc2ccccc21 | – | 12.2 µM (active)
O=[N+]([O-])c1ccc2c(c1)S(=O)(=O)C=C2 | – | 8.63 µM (active)
CC(=O)SC1CC2=CC(=O)CC[C@]2(C)C2CC[C@@]3(C)C(CC[C@@]34CCC(=O)O4)C12 (stereo partly specified) | -5.04% (inactive) | –
O[Si](CCCN1CCCCC1)(c1ccc(F)cc1)C1CCCCC1 (stereo unspecified) | 14.9% (inactive) | –
CCCCS(=N)(=O)CCC(N)C(=O)O (stereo unspecified) | 0.0359% (inactive) | –
CCOC(=O)Nc1ccc(NCc2ccc(F)cc2)nc1N | 24.1% (inactive) | –
O=C1N(c2ccccc2)c2ccccc2C1(Cc1ccncc1)Cc1ccncc1 | 10.3% (inactive) | –
COC(=O)[C@H]1[C@H]2C[C@@H]3c4[nH]c5cc(OC)ccc5c4CCN3C[C@H]2C[C@@H](OC(=O)c2cc(OC)c(OC)c(OC)c2)[C@@H]1OC | – | 30.6 µM (active)
NS(=O)(=O)c1ccc(-n2nc(C(F)(F)F)cc2-c2ccc(Cl)cc2)cc1 | 9.14% (inactive) | –
CC12C(=O)OC(=O)C1(C)C1CCC2O1 (stereo unspecified) | – | 4.85 µM (active)
N=c1ccn2c(n1)O[C@H]1[C@H](O)[C@@H](CO)O[C@H]12 | 8.71% (inactive) | –
C=CCNc1ncnc2ccc(Br)cc12 | -0.729% (inactive) | –
